# Assay results: PubChem BioAssay (NCI)
# This is part of a sample that, as a whole, favours compounds with a hit. Of some 83,000 tested, about 20% had one in any assay.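 Percent growth is the endpoint: 0 to 100 indicates growth inhibition (40 means 60% inhibition), 0 means no net growth, and negative values indicate cell death.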 Values without a mark were called inactive. Calls of active or inactive are those of the source. The calls were made as follows: active = growth percent below 10; inactive = the rest.
# What was measured:
# Assay in all cases: NCI-60 one-dose screen, 48 h (100 = growth as untreated, 0 = no growth, -100 = all killed)
# Conditions in all cases: 10 µM unless noted
# RPMI-8226 leukemia = tested on: RPMI-8226 leukemia
# OVCAR-8 ovarian = tested on: OVCAR-8 ovarian
# OVCAR-5 ovarian = tested on: OVCAR-5 ovarian
# OVCAR-4 ovarian = tested on: OVCAR-4 ovarian
# IGROV1 ovarian = tested on: IGROV1 ovarian
# OVCAR-3 ovarian = tested on: OVCAR-3 ovarian
# HS 578T breast = tested on: HS 578T breast
# NCI/ADR-RES ovarian = tested on: NCI/ADR-RES ovarian
# T-47D breast = tested on: T-47D breast
# BT-549 breast = tested on: BT-549 breast
# MDA-MB-435 melanoma = tested on: MDA-MB-435 melanoma
# SW-620 colon = tested on: SW-620 colon
# MCF7 breast = tested on: MCF7 breast
# HCT-116 colon = tested on: HCT-116 colon
# HCC-2998 colon = tested on: HCC-2998 colon
# KM12 colon = tested on: KM12 colon
# SK-OV-3 ovarian = tested on: SK-OV-3 ovarian
Compound,growth (RPMI-8226 leukemia),growth (OVCAR-8 ovarian),growth (OVCAR-5 ovarian),growth (OVCAR-4 ovarian),growth (IGROV1 ovarian),growth (OVCAR-3 ovarian),growth (HS 578T breast),growth (NCI/ADR-RES ovarian),growth (T-47D breast),growth (BT-549 breast) [%],growth (MDA-MB-435 melanoma),growth (SW-620 colon),growth (MCF7 breast),growth (HCT-116 colon),growth (HCC-2998 colon),growth (KM12 colon) [%],growth (SK-OV-3 ovarian) [%]
COc1ccc(CCNc2nc(SC)nc(-c3cccc([N+](=O)[O-])c3)c2C#N)cc1OC,82.6%,61.6%,87.5%,5.9% (active),95.4%,102%,68.3%,68.4%,79.3%,42.2,87.7%,92.9%,86.8%,82%,93.6%,99.1,–
O=S(=O)(Nc1ccc(Br)c(Cl)c1)c1ccc(-c2cnc(C3CC3)o2)cc1,20.5%,20.4%,29.4%,46.3%,26.8%,-19.6% (active),10% (active),-15.2% (active),30.9%,–,-17.1% (active),19.3%,11.7%,19.5%,45.9%,33.8,36.3
COc1ccc(C(=O)COc2ccc(/C=C3\Oc4ccc(OC)cc4C3=O)cc2)cc1,80.5%,88%,117%,115%,–,103%,97.3%,109%,103%,99.2,115%,95.9%,110%,84.9%,–,94,102
COc1ccc(/C=C(\C#N)C(=O)Nc2cccc(Nc3nc(SC)nc(-c4cccc([N+](=O)[O-])c4)c3C#N)c2)cc1OC,83.8%,102%,–,91.1%,74.7%,112%,104%,104%,87%,95.9,103%,–,70.8%,92.6%,–,99.1,99
O=C(N=Nc1c(O)[nH]c2ccc(Br)cc12)c1cc(-c2ccccc2)on1,105%,104%,–,94.9%,101%,115%,99.1%,103%,101%,104,95.8%,103%,93.2%,106%,–,100,111
C=CC(=O)Nc1cccc(-c2nc(SC)nc(Nc3cccc(OC)c3)c2C#N)c1,40%,42%,103%,62.5%,65.9%,52.1%,49.3%,49.2%,38.5%,45.4,43.4%,89.1%,52.2%,54.4%,82.3%,87.9,–
Cc1cc(NS(=O)(=O)c2ccc(-c3cnc(C4CC4)o3)cc2)ccc1Cl,24.8%,12.9%,22%,44.7%,27.7%,–,–,0.314% (active),32.4%,28.8,0.57% (active),21.7%,11.1%,13.3%,–,27,32.4
Cc1ccc(OC(=O)c2ccc(Cl)cc2)cc1,92.4%,96.7%,97%,79.8%,–,99.9%,110%,107%,103%,100,99.1%,87.3%,102%,57.9%,95.3%,104,116
COc1cc(CNc2oc(-c3ccccc3)c(-c3ccccc3)c2C#N)cc(CN2CCN(C)CC2)c1O,2.73% (active),94.5%,63.8%,55%,71.2%,80.2%,70.5%,75.3%,74%,76.4,40.5%,–,14.9%,36.7%,–,66.7,95.9
N#C/C(=C\c1ccc(-c2ccc(Cl)c(Cl)c2)o1)c1nc(-c2ccco2)cs1,63.6%,101%,55.7%,37.6%,40.5%,–,97.4%,101%,-21.3% (active),109,103%,103%,12.5%,97.9%,0.932% (active),50.6,85.1
CC(=O)O[C@H]1CC[C@]2(C)[C@H]3CC=C4[C@@H]5CC(C)(C)CC[C@]5(C(=O)NCCNCCN)CC[C@@]4(C)[C@]3(C)CC[C@H]2C1(C)C,-44.4% (active),-85.3% (active),-87.7% (active),-25% (active),-63.9% (active),-91.4% (active),80.6%,-86% (active),-46.5% (active),–,-55.5% (active),-84.6% (active),-90.7% (active),-91.2% (active),-92.1% (active),19.7,95.8
COc1cccc(-c2nn(C(C)(C)C)cc2-c2ccnc(NCCCNS(=O)(=O)c3cccc4ccccc34)c2)c1,103%,103%,104%,101%,110%,108%,101%,101%,102%,–,102%,106%,98.6%,98.7%,114%,99.5,110
O=C1NC(=S)NC(=O)C1CC(=O)n1c(-c2ccccc2)nc2ccccc21,108%,95.3%,99.5%,98.1%,84.2%,–,98.9%,104%,95.3%,100,102%,98.6%,80.4%,104%,–,101,90.4
COc1ccc2c(c1)O/C(=C\c1cccc(OCC(=O)Nc3nc4c(s3)CCCC4)c1)C2=O,49.6%,-23.4% (active),103%,62.4%,–,41.5%,84%,-9.46% (active),58.4%,105,83.1%,89.1%,86.1%,77.7%,–,82,90.9
C=CC(=O)Nc1cccc(-c2nc(SC)nc(NCCN3CCOCC3)c2C#N)c1,81.4%,83.1%,–,90.6%,90.4%,97.8%,82.6%,95%,93%,87.7,87.1%,108%,72.6%,95.3%,115%,102,108
